The results in this text go back to paper PMC4336329 (PLoS ONE, 2015).

Among all 310,000 compounds or so, about 14,000 (4.5%) showed an effect of 50% or more. Effects have a minus sign here. This excerpt belongs to a sample that is enriched for strong results.
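Further: peak tail current of the secondary pulse compared with the same well before compound.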

For this test, the target named is human ether-à-go-go-related gene (hERG) potassium channel (human, UniProt Q12809). The test is described as follows: primary screen, population patch clamp on CHO cells stably expressing hERG; higher = less effect of the substance.
Sequence of human ether-à-go-go-related gene (hERG) potassium channel (Q12809 whole entry, looked up): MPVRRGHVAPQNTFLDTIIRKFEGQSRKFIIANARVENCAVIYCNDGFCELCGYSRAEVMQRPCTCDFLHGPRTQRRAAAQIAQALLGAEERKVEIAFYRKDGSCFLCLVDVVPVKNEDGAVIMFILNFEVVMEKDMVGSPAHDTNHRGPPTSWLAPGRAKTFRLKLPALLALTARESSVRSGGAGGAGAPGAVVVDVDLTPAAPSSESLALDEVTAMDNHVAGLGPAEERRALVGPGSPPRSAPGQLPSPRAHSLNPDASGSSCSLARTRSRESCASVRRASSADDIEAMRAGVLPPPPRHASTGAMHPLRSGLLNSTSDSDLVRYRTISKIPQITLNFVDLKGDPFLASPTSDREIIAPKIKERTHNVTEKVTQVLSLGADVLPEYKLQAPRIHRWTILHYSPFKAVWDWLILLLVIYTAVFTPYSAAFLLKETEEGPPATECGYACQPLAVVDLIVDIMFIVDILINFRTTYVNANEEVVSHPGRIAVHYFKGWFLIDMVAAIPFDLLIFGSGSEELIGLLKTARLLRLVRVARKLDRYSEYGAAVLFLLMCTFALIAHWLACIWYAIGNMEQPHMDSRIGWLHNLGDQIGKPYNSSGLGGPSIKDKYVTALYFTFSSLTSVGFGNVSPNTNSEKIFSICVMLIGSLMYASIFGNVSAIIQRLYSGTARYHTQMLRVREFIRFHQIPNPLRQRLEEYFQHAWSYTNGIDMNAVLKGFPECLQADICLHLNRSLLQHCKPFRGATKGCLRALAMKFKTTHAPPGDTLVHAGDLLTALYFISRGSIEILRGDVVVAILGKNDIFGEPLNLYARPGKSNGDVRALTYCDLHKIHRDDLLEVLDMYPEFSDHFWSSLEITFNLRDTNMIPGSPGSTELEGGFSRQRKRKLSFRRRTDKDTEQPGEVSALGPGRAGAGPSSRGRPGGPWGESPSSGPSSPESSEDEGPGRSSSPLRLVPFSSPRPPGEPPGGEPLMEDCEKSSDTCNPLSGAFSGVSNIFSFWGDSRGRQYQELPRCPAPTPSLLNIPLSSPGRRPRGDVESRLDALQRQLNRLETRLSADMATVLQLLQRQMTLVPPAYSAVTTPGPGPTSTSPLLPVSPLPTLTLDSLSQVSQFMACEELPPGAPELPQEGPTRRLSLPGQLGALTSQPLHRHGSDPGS
`c1ccc(-c2noc(-c3ccc4c(c3)OCO4)n2)cc1`: the “hERG current change (%, negative = inhibition) at 10uM” value came to -3.33%. `COc1ccc2c(c1)CCc1c(C(=O)Nc3c(C)n(C)n(-c4ccccc4)c3=O)noc1-2`: the “hERG current change (%, negative = inhibition) at 10uM” value is listed as 4.63%.

In the case of `O=C(CN(Cc1ccco1)S(=O)(=O)c1cccs1)Nc1ccccc1C(F)(F)F`, the “hERG current change (%, negative = inhibition) at 10uM” value is on record as -32.8%. Take `COc1ccc(CN(C)C(=O)c2ccc(NS(=O)(=O)c3ccc(F)cc3)cc2)c(OC)c1`: the “hERG current change (%, negative = inhibition) at 10uM” value was 3.52%. On to `COc1cc2c(cc1NC(=O)COC(=O)CNS(=O)(=O)c1ccc(C)cc1)oc1ccccc12`, for which the “hERG current change (%, negative = inhibition) at 10uM” value was 1.63%.

Consider `COc1cccc(CN2CCC(C(=O)N3CCN(Cc4ccc5c(c4)OCO5)CC3)CC2)c1OC`, for which the “hERG current change (%, negative = inhibition) at 10uM” value turned out to be -39.5%. Then `COc1ccc(S(=O)(=O)Nc2ccc3c(c2)OCO3)cc1OC`, with 21.7%; and `CCc1noc(C)c1C(=O)OC(C)C(=O)Nc1ccccc1OC` (stereo not drawn), with -12.8%. As for `COc1ccc(C(=O)C2CCCN(C(=O)c3cccc(Cn4cccn4)c3)C2)cc1F` (stereo not drawn), the figure is -14.5%. Consider `COc1cccc(NC(=O)CN(C)C(=O)c2cc(S(=O)(=O)N3CCCCCC3)ccc2OC)c1`, for which the “hERG current change (%, negative = inhibition) at 10uM” value was -50.9%.

On to `Cc1ccc(OP(=O)(NC(C)c2ccccc2)Oc2ccc(C)cc2)cc1` (stereo not drawn), for which the “hERG current change (%, negative = inhibition) at 10uM” value is 17.6%.

Regarding `Cc1nc2cc(NC(=O)N3CCC(c4ccccc4)C3)ccc2n1C` (stereo not drawn), the “hERG current change (%, negative = inhibition) at 10uM” value is -52.4%. As for `CCN1C(=NCc2ccc(OC)cc2)N[C@@H](CCc2ccccc2)[C@H](C(=O)NCc2ccc(OC)cc2)[C@H]1C`, the figure is -65.4%; as for `Cc1ccc(C(=O)N2CCN(S(=O)(=O)c3ccc(C)c([N+](=O)[O-])c3)C2)cc1`, -42.7%. As for `CCn1cc(C(=O)NCc2cccc(C(F)(F)F)c2)c(=O)c2ccc(C)nc21`, the figure is 2.71%; as for `COC(=O)CSc1nc(C)cc(N2CCOCC2)n1`, 7.89%; as for `COc1cccc(C(c2c(C)[nH]n(-c3ccccc3)c2=O)c2c(C)[nH]n(-c3ccccc3)c2=O)c1O`, -4.28%. Then `CCOC(=O)C1(CC2CCCCO2)CCN(S(=O)(=O)c2ccc(OC)cc2)CC1` (stereo not drawn), with -38.3%; and `COc1ccc(-c2cc3nc(C)c(CCC(=O)N4CCN(c5ccccn5)CC4)c(C)n3n2)c(OC)c1`, with -36%.

`CC(NC(=O)COc1ccccc1)C(c1cccs1)N1CCCC1` (stereo not drawn): the “hERG current change (%, negative = inhibition) at 10uM” value is reported as -2.64%. As for `CN1CCc2nc(SCc3ccccc3Br)c(C#N)cc2C1`, the figure is -28.2%. Take `COc1cc2c(cc1OC)CN(CC(=O)Nc1ccccc1C(=O)NC1CC1)CC2`: the “hERG current change (%, negative = inhibition) at 10uM” value came to -24.5%. As for `OC(CNCc1ccccc1)(c1ccccc1)c1ccccc1`, the figure is -9.7%; as for `COc1ccc(Cl)cc1NC(=O)c1nnn(CC(=O)Nc2ccc(OC)c(OC)c2)c1N`, 15.1%.

Consider `O=C(NC(=S)N1CCOCC1)c1cc2ccccc2o1`, for which the “hERG current change (%, negative = inhibition) at 10uM” value is 12.7%. As for `Cc1cccc(N2CCN(C(=S)NCCc3ccccc3)CC2)c1C`, the figure is -5.03%. Turning to `COc1ccc(-c2nc(C#N)c(N3CCC(C(N)=O)CC3)o2)cc1OC`, the “hERG current change (%, negative = inhibition) at 10uM” value was -10.3%. Then `CSc1nsc(SC)c1C(N)=O`, with 10.6%; and `COc1ccc(OC)c(CN2CCN(C(=O)CNC(=O)c3ccc(C(C)(C)C)cc3)CC2)c1`, with -53.9%; and `c1ccc(-c2nnc(OCc3cccnc3)c3ccccc23)cc1`, with -83.2%. Consider `C/C(=N/NC(=O)c1ccco1)c1cccc(NC(=O)c2ccc(C)s2)c1`, for which the “hERG current change (%, negative = inhibition) at 10uM” value is 1.1%. For `O=C(COC(=O)c1cccs1)Nc1cccc(Cl)c1`, the “hERG current change (%, negative = inhibition) at 10uM” value was 10.2%. Then `COCCNC(=O)CSc1nc2ccc(N3CCOCC3)cc2c(=O)n1CCc1ccccc1`, with -55.1%; and `CCC1CCCCN1CCCNC(=O)c1cn(CC)c2ccc(S(=O)(=O)N(C)C3CCCCC3)cc2c1=O` (stereo not drawn), with -79.8%; and `CCc1nc2cc(CC(=O)O)ccc2o1`, with 8.35%. Then `CCOc1ccc(NC(=O)CN(C)S(=O)(=O)c2ccc(-c3ccc(=O)[nH]n3)s2)cc1`, with 2.54%; and `CN(C)CCCOC(=O)c1ccccc1Cl.Cl`, with -0.792%. Then `COc1ccc(Cl)cc1NC(=O)CN1CCC(n2nnc3cc(F)ccc32)CC1`, with -7.93%; and `Cc1cccc2c(=O)c(C(=O)NCCc3ccccc3)c[nH]c12`, with 21.9%.

Turning to `CC1CCN(CCCCOc2ccc(C(C)(C)C)cc2)CC1.O=C(O)C(=O)O`, the “hERG current change (%, negative = inhibition) at 10uM” value was -59.6%. With `O=C(CN1CCOCC1)NCCc1ccccc1`, the “hERG current change (%, negative = inhibition) at 10uM” value was 16.4%.

As for `NC(=O)c1ccccc1NC(=O)C1CCCO1` (stereo not drawn), the “hERG current change (%, negative = inhibition) at 10uM” value is 8.51%.
